# Assay results as given in PubChem BioAssay AID1578 (Sanford-Burnham Center for Chemical Genomics, 2009).
# Out of some 290,000 compounds screened, about 3,000 (1%) were called active. The sample holds actives, similar compounds and a random draw of the others, so the mix is not that of the screen. Unmarked numbers belong to inactive results. No stated cut-off is given here; in the data, active means inhibition mostly above about 36% (no sharp cut-off); inactive means mostly below about 34%.
# Assay: NOD1 signaling inhibitors, primary screen, cell-based, luminescence, uHTS (AID 1578);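 further: HEK-293T reporter cells stimulated with the NOD1 agonist gamma-tri-DAP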
# Details: NOD1-driven NF-kB luciferase reporter cells, at 4 µM, hits give high values
row,SMILES,inhibition
1,O=C(NC1CCCC1)c1ccc(Cl)c(S(=O)(=O)N2CCCCC2)c1,10.6%
2,O=C(N/N=C/C=C\c1ccccc1[N+](=O)[O-])c1ccncc1,-7.4%
3,C=CCNC(=S)N/N=C/c1ccc(C(C)(C)C)cc1,3.2%
4,S=c1sc2c(Cl)ncnc2n1-c1ccccc1,69.8% (active)
5,CC1CCC(C(=O)NC(C(=O)N2CCN(c3ccccn3)CC2)C(C)C)CC1 (configuration not stated),68% (active)
6,COc1ccc(OCC(=O)N2CCc3ccccc3C2)cc1,-21.2%
7,COc1cccc(C(CNC(=O)C(c2ccccc2)c2ccccc2)N(C)C)c1 (configuration not stated),-20.7%
8,Cc1cc([N+](=O)[O-])ccc1NC(=O)Nc1ccc(F)cc1F,-5%
9,Cc1cc(-n2cnc(-c3cn[nH]c3C)n2)no1,-8.9%
10,COc1cccc(CN2CCN(C(=S)NCc3ccc(Cl)cc3)CC2)c1,-10.4%
11,Cc1cc(NC(=O)CCCS(=O)(=O)c2nc(-c3cccs3)cc(C(F)(F)F)n2)no1,91% (active)
12,Cc1ccsc1C1C(C#N)=C(N)OC2=C1C(=O)CCC2 (configuration not stated),-6.1%
13,CCNc1oc(/C=C/c2ccc(OCC)cc2)nc1C#N,64.9% (active)
14,Cc1cccc(N=N/C(=C\O)C(=O)c2cccs2)c1,27%
15,O=C1N(c2ccccc2)C[C@@H]2C[C@@H](c3cccs3)N3CCC[C@@]123,-35.1%
16,COc1ccc(/C=C2\N=C(SC)N(C)C2=O)cc1,3.7%
17,CN(C)Cc1c(O)ccc2c(-c3ccccc3)cc(=O)oc12,-22%
18,O=c1c2ccccc2cnn1-c1ccc(Cl)cc1,-102%
19,O=C(NCCc1ccc(Cl)cc1)c1ccc2nccnc2c1,-33.2%
20,CC(c1ccco1)N(C(=O)C12CC3CC(CC(C)(C3)C1)C2)c1ccccn1 (configuration not stated),31.7% (active)
21,COc1ccc2c(C)cc(SC3CCOC3=O)nc2c1 (configuration not stated),-1.1%
22,CN(CCCNC(=O)Cn1c(=O)c2cccn2c2ccccc21)Cc1ccccc1,-17.1%
23,Cc1c(CCO)c(=O)[nH]n1S(=O)(=O)c1ccc(Cl)cc1Cl,-2.3%
24,COc1cccc(NC(=O)N2CCCC(C(=O)NCc3ccc(F)cc3)C2)c1 (configuration not stated),-13.5%
25,NC(=O)c1nn(-c2ccc(Oc3ccccc3)cc2)c(=O)cc1O,-23.2%

row,SMILES,inhibition
1,COc1ccc(C(=O)Nc2ccc3c(c2)CCCN3C(=O)c2cccs2)c(OC)c1,21.1%
2,COc1ccc(/C=C2/SC(=S)N(CCCC(=O)Nc3ccccc3C(=O)O)C2=O)cc1,34.1%
3,Cc1[nH]c2ccccc2c(=O)c1C(=O)/C=C/c1ccccc1,79.7% (active)
4,O=C(O)CSc1nnc(-c2ccc3c(c2)OCO3)o1,4.3%
5,Brc1ccc(OCc2ccccc2)c(CNCc2ccncc2)c1,44.1%
6,COc1ccc(N2CCN(S(=O)(=O)c3ccc4c(c3)NC(=O)C(C)C(=O)N4)CC2)cc1 (configuration not stated),-0.5%
7,Cc1nnc(SCCn2c(N3CCCC(C)C3)nc3c2c(=O)[nH]c(=O)n3C)s1 (configuration not stated),-9.1%
8,Cc1cc(Br)ccc1NC(=S)N1CCOCC1,-0.1%
9,CC(=O)N/C(=C\c1ccc(F)cc1)C(=O)OCc1ccccc1,-8%
10,O=C(O)c1ccccc1-n1cccc1C(=O)O,-9.5%
11,Cc1nc2ccc3[nH]snc3c2n1,20.2%
12,O=C(CCC(=O)OCC(=O)c1ccc(Br)cc1)NC1CCCCC1,-4.2%
13,Cc1ccc2cccc(OCc3ccccc3)c2n1,-0.7%
14,Oc1c(C(Nc2ccccn2)c2cccnc2)cc(Cl)c2cccnc12 (configuration not stated),15.5%
15,COc1ccc(OC)c(NC(=O)NNC(=O)CCCOc2ccc(Cl)cc2C)c1,-14%
16,CCc1nc(SCC(=O)N2CCC(Cc3ccccc3)CC2)c2c(=O)n(C)c(=O)n(C)c2n1,34%
17,Cc1ccccc1-n1c(=O)cc(NCc2ccc3c(c2)OCO3)[nH]c1=O,-1.9%
18,CCOCCCNC(=S)N1CCN(CC)CC1,-22.2%
19,Cc1cc(C(=O)CSc2nnc(-c3ccccc3F)o2)c(C)n1Cc1cccs1,58.1% (active)
20,CC(Sc1cccc[n+]1[O-])C(=O)Nc1ccc([N+](=O)[O-])cc1Cl (configuration not stated),-22.4%
21,O=C1/C(=C\c2cc(Br)cc(Br)c2O)SC(=S)N1Cc1ccccc1,73.3% (active)
22,CN(C)c1nc(C(F)(F)F)cc(=O)[nH]1,-21.2%
23,CCC12CCCN3CCC4(C(=C(C(=O)OC)C1)Nc1ccccc14)C32 (configuration not stated),-7.2%
24,COc1ccc(O)c(/C=N/NS(=O)(=O)c2ccc(C)cc2)c1,1.6%
25,CCN(CC)C(=S)SC1CCCCN(C(=O)c2ccccc2)C1=O (configuration not stated),65.6% (active)

row,SMILES,inhibition
1,CCOC(=O)C1=C(CC)Nc2ccccc2N=C1NC(=O)CCNC(C)=O,-28.2%
2,CCNS(=O)(=O)c1ccc2c(c1)NCC2,-16.1%
3,O=C(CCNS(=O)(=O)c1c(Cl)cccc1Cl)OCC(=O)c1ccccc1,10.5%
4,COc1cccc(OCC(=O)Nc2ccncc2)c1,-11.4%
5,CC(C)(C)c1nnc(N/N=C/c2ccc(Br)cc2)n(N)c1=O,-33.2%
6,Cc1cc(Cl)c(S(=O)(=O)N2CCCC2)cc1OCC(=O)NC1CCCCC1,28.5%
7,Cc1nc(N/N=C/c2ccccn2)sc1C,91% (active)
8,O=C(CNC(=O)c1ccco1)NCCCc1ccccc1,17.4%
9,CCOC(=O)C1CCN(CC(O)COCc2ccccc2)CC1 (configuration not stated),34.7% (active)
10,COc1ccc(C(=O)NCc2ccc(-c3nc4ccccc4s3)cc2)cc1OC,-86.1%
11,CCn1ncc([N+](=O)[O-])c1C(=O)n1nc(C)cc1C,-22.7%
12,CC1=CC(=O)C(C(C)C)=C/C1=C(\c1cc(C(C)C)c(OP(=O)(O)O)cc1C)c1ccccc1C(=O)O,69.3% (active)
13,NC(=O)Nc1ccc(C(=O)OCC(=O)N(Cc2ccccc2)C2CCS(=O)(=O)C2)cc1 (configuration not stated),-20.7%
14,CCCNC(=O)c1cc(S(=O)(=O)N2CCc3ccccc32)cn1C,30.1%
15,CNC(=O)NC(=O)Cn1cnc2sc(-c3ccccc3)cc2c1=O,0.3%
16,Cc1[nH]n(-c2ncc(-c3ccccc3)s2)c(=O)c1C(c1ccc(Br)cc1)C(C#N)C#N (configuration not stated),32.7%
17,CC(Oc1ccc(Cl)cc1Cl)c1nc(-c2ccc(NC(=O)c3ccccn3)cc2)no1 (configuration not stated),-18.6%
18,CCOC(=O)c1cnc(Nc2nc3ccccc3o2)nc1C,78.1% (active)
19,C/C(=N\NC(N)=O)c1ccccc1,-34.5%
20,Cc1ccc(C(O)c2nc3ccccc3n2C)cc1 (configuration not stated),-7.9%
21,Cc1ccc(NC(=O)C(=Cc2ccc(C(=O)O)cc2)C(=O)Nc2ccc(C)cc2C)c(C)c1,9.9%
22,CCN1CCN(c2ncnc3sc(C)c(-c4ccccc4)c23)CC1,-8.6%
23,CCCCNS(=O)(=O)c1ccc2nc(SCC(=O)Nc3sccc3C#N)[nH]c2c1,65.5% (active)
24,Cc1ccc2occ(/C=N/NC(=O)c3ccccc3C)c(=O)c2c1,49% (active)
25,Cc1ccc(C(NC(=O)NCCCN2CCOCC2)=C(Cl)Cl)cc1F,34.4%

row,SMILES,inhibition
1,Cn1c(SCC(=O)NCCc2ccccc2)nnc1C1CCCCC1,-6.8%
2,Cc1cccc(Nc2ccc3nonc3c2[N+](=O)[O-])c1C,-9.3%
3,O=C(O)c1ccc(N2CCCCS2(=O)=O)cc1,-12.1%
4,CCN(CC)CC1CCCCN1CC(=O)N1c2ccccc2C(=O)Nc2cccnc21 (configuration not stated),5.4%
5,CN1CCN(CC2(O)CCN(S(=O)(=O)c3ccc(Cl)cc3)CC2)CC1,-21.7%
6,O=C(NNC1=Nc2ccccc2SC1)c1ccc(F)cc1,18.7%
7,CC1CC(C)CN(Cc2nc(N)nc(Nc3ccc4ccccc4c3)n2)C1 (configuration not stated),-11.4%
8,C/C(=N\NC(=O)c1cc(C)nc2ccccc12)c1ccco1,-18.1%
9,CCC1Oc2ccc(C)cc2N(CC(=O)N(Cc2ccncc2)Cc2ccco2)C1=O (configuration not stated),-36.7%
10,O=[N+]([O-])c1ccc(O)c(-c2nc(-c3ccccc3)c(-c3cccs3)[nH]2)c1,80.7% (active)
11,O=S(=O)(c1ccccc1)N1CCC2(CC1)CO2,75.5% (active)
12,COc1ccc(NC(=O)c2cc([N+](=O)[O-])ccc2N2CCCC2)cc1,-23.7%
13,O=C(c1ccc(Cl)cc1)N1CCN(CCc2ccccn2)CC1,-13%
14,CC(=O)c1cc2c(cc1NC(=O)CN1CCCCCCC1)OCO2,-24.2%
15,Cc1nn(C)cc1CNC(=O)c1ccc(Br)o1,-3.1%
16,O=C(CCS(=O)(=O)c1cc2c(cc1Cl)NC(=O)CO2)NCc1ccccc1,95% (active)
17,COc1ccc(C(C)(C)C)cc1NC(=O)CCNC(=O)c1ccco1,-35.1%
18,Cc1noc(C)c1C(=O)OCC(=O)c1c[nH]c2ccccc12,-6.2%
19,CCOC(=O)C1=C(C)N=c2s/c(=C\c3ccc(O)c([N+](=O)[O-])c3)c(=O)n2C1c1ccccc1OC (configuration not stated),8.4%
20,CCn1nc(NC(=O)c2cccnc2)c2cc3cccc(C)c3nc21,-11.6%
21,O=C(Nc1ccccc1)NN(C(=O)CCl)c1ccccc1,73.9% (active)
22,O=S(=O)(Cc1ncc(C(F)(F)F)cc1Cl)c1ccccc1,18%
